Tgondii IFNg: T. gondii growth inhibition with IFN-gamma, primary screen, cell-based. 69,000 compounds, 3.8% hits. Toxoplasma gondii growth in IFN-gamma-treated host cells; stronger effect = lower value. activity change, negative = inhibition, % (no concentration beside the values); in the data active = activity change below about -70%, passing the limit was not always enough;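 note: host cells are HeLa cells infected with Toxoplasma gondii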
The depositor's hits bear a star. Shown is part of a subset that was picked to be rich in hits.

SMILES	Tgondii IFNg
O=c1oc(-c2ccccc2)nc2c1C1(CCCC1)Cc1ccccc1-2	-50
CC(C)N(C)Cc1ncn2c1CN(C(=O)c1cccn1C)CCC2	-6
COc1ccccc1CNC(=O)CCC1N=C2c3ccccc3N=C(SCc3ccc(F)cc3)N2C1=O (centres undefined)	-7
CC(=O)N1CCc2c(nnn2CC2CC2)C1COCC1CC1 (centres undefined)	12
COCC1CN(C(=O)c2cscn2)Cc2cn(C)nc21 (centres undefined)	-21
CC(C)CCNC(=O)c1nc(Nc2ccccc2)c2ccccc2n1	-46
C/C(=C\COc1cc(=O)[nH]c2ccccc12)CCC1OC(C)(C)OC1(C)C (centres undefined)	-13
CCc1cccc(NC(=O)CCC(=O)N2CC3C[C@@H]4CC2C[C@H](C3)C4)c1	8
O=C1CCC2(CCN1)CCN(C(=O)CCn1cnc3ccccc31)CC2	4
Cc1ccc(C)c(-c2nc(CSc3nc4c(=O)[nH]cnc4n3C)c(C)o2)c1	0
CC(=O)Nc1ccc(NC(=O)CN2C(=O)CCc3cc(S(=O)(=O)N4CCC(C)CC4)ccc32)cc1	23
C=CCN1Cc2cnn(C)c2C(COCC2CC2)C1 (centres undefined)	-11
CC(C)Cc1noc(CN(C)c2nc(CCN)nc3ccccc23)n1	-5
Cc1nnsc1C(=O)N(Cc1ccccc1)C(C)C	-6
COc1ccc(CCN(C)C2CCCN(c3ccnc(N)n3)C2)cc1OC (centres undefined)	-2
CCc1cccc(NC(=O)CCC(=O)N(C)C(C)c2nccs2)c1 (centres undefined)	-25
Cc1ccc(S(=O)(=O)Nc2ccc3c(c2)CCC(=O)N3CC(C)C)cc1Cl	-93*
Cc1ccc(-c2nc3ccccc3[nH]2)cc1	-14
COc1cc(NC(=O)C2(C)CC(C)=NO2)ccc1NC(=O)C(C)(C)C (centres undefined)	-3
Cn1ncc(Cl)c1-c1cc(C(=O)N[C@H](CN)Cc2ccc(F)c(F)c2)oc1Cl	-81*
CCCCc1ncc(-c2nccn2C(C)Cn2cccn2)[nH]1 (centres undefined)	4
Cc1ccccc1-c1ncc(CN2CCn3cncc3C2)s1	-5
Cn1ccn2ncc(C(=O)NCc3cccnc3N3CCCC(O)C3)c12 (centres undefined)	51
CC1(C)CC(C(=O)N2CCC(n3cc(-c4ccccn4)nn3)CC2)CCO1 (centres undefined)	2
CC(/C=C1\SC(=O)N(CCCC(=O)O)C1=O)=C\c1ccccc1	-82*
SMILES	Tgondii IFNg
Cc1cccc(C(=O)Nc2ccc(-c3nc(Cn4cc(C)cn4)c(C)o3)cc2)c1	-87*
O=C(Cn1ncc2c(N3CCOCC3)ncnc21)NC1CCCCC1	-20
CCOC(=O)c1c(NC(=O)CSc2nc(C)cc(C)n2)sc(C(C)=O)c1C	-24
CC1CCN(C(=O)c2cc3cccnc3n(Cc3ccc(F)cc3)c2=O)CC1	15
CCc1cc(-c2cccc(NC(C)=O)c2)nc(N2CCOCC2)n1	-26
CCOC(=O)c1cncc(C#CCOC(=O)Nc2ccc(OC(F)(F)F)cc2)c1	-33
Cc1ccc(Nc2nc(-c3nnc(-c4ccccc4)o3)nc3ccccc23)cc1F	87
CN(C)C(=O)CN1C[C@]23CN(Cc4cnn(C)c4)C[C@@H](C[C@@H]2S1(=O)=O)O3	-108*
CCC(CC)n1ncc(C)c1NC(=O)CCc1c(C)[nH]c2ccccc2c1=O	-17
CN(C)CCN1CCOCC2(CCN(C(=O)C3CCOC3)CC2)C1 (centres undefined)	-7
O=C(Nc1ccccc1C(=O)Nc1cccc2ccccc12)Nc1cccc2ccccc12	135
CCCCc1cc(C)c2[nH]c(=O)cc(C)c2c1	-88*
CC(=O)N1Cc2ccccc2OC2(CCC(N(C)C(=O)c3cc(-c4ccco4)on3)CC2)C1 (centres undefined)	-11
Cc1cccc(-c2nc(Cn3c(=O)cc(C(=O)N4CCOCC4)c4ccccc43)c(C)o2)c1	-41
N#Cc1ccc(-c2ccc3c(c2)[C@H]2[C@H](CCN2C(=O)C2CCCCC2)[C@@H](CO)N3)cc1	-63
CCN1C(=O)CCc2cc(NS(=O)(=O)c3cccc(Br)c3)ccc21	47
COCCN(Cc1cnn(C)c1)C(=O)c1ccc2c(c1)OCO2	81
Cc1cc(C)c(NC(=O)c2nc(Nc3ccccc3)c3ccccc3n2)c(C)c1	-78*
CC(C)N1CCNC(=O)C1CC(=O)NCCc1nc2ccc(Cl)cc2[nH]1 (centres undefined)	8
Cc1onc(-c2c(F)cccc2Cl)c1-c1nnc(-c2ccc(C(F)(F)F)cc2)o1	-99*
CCCCCCOc1nsnc1C1=CCCN(C)C1	-75*
O=C(C1CCOC1)N1CCN(CCn2cccn2)c2ncccc2C1 (centres undefined)	144
Cc1ccc(NC(=O)c2nc(Nc3ccc(Cl)cc3)c3ccccc3n2)cc1F	-57
CN1CCC2(CCCN(C(=O)COc3ccc4c(c3)OCO4)CC2)CC1	2
CC(C)CCN1C2(CCN(C(=O)NC3CCCC3)C2)c2ccccc2S1(=O)=O (centres undefined)	-87*
SMILES	Tgondii IFNg
CCCN1C(=O)CCc2cc(NS(=O)(=O)c3ccc(Cl)c(Cl)c3)ccc21	-52
C[C@H]1CN([C@@H](C)CO)C(=O)c2cc(C#CC3(O)CCCC3)cnc2O[C@@H]1CN(C)S(=O)(=O)c1cccc(F)c1	-112*
CC(=O)Nc1ccc(NC(=O)CSc2ncc(-c3ccccc3)nn2)cc1	51
O=C(O)c1ccccc1O	7
COCCN1C(=O)CC[C@H]2[C@H]1CCN2C(=O)c1cccc(C)n1	-6
CCc1cnc(N2[C@H](C#N)[C@H](c3ccc(C#Cc4ccccc4F)cc3)[C@@H]2CO)s1	-57
O=C(Nc1ccc(Cl)c(Cl)c1Cl)NC1CCSC1 (centres undefined)	-75*
O=Cc1ccc(N2CCCCC2)cc1	-3
Cc1ccc(S(=O)(=O)N2CCC3(CC3C(=O)Nc3cccc(F)c3)C2)cc1F (centres undefined)	-65
Cc1ccc(-c2nc3c(s2)CN(S(=O)(=O)c2ccccc2Cl)CC3)cc1	-56
O=C1CC(C(=O)N(c2ccccc2)C(C(=O)NCc2ccccc2)c2ccccc2)CS1 (centres undefined)	-8
COc1ccc(Cn2ccc3ccc(C(=O)NO)cc32)cc1	0
COc1ccc(S(=O)(=O)N2CCc3nc(-c4ccc(OC)c(OC)c4)sc3C2)cc1	-32
COc1ccc(S(=O)(=O)N2CCC3(CC2)Nc2ccc(C)c(C)c2-n2cccc23)cc1	-4
C=CCOCC1c2c(ncn2C)CCN1Cc1nccn1C (centres undefined)	-34
CN1C/C=C/CCOc2cccc(c2)-c2ccnc(n2)Nc2cccc(c2)C1	-84*
CCCCc1c(C)[nH]c2ccccc2c1=O	-99*
COCC(=O)N1CCCCC12CC(=O)N(c1cncnc1)C2 (centres undefined)	6
C#CC1(O)CCC2C3CCC4=Cc5oncc5CC4(C)C3CCC21C (centres undefined)	-86*
Cc1ccccc1CN1CCN(Cc2nccn2C)CC1	0
Cc1cc(=O)n(CC(=O)N2CCC(c3onc4c3CCCCC4)CC2)c2ccccc12	-1

Source: PubChem
